# Bioassay records from PubChem BioAssay.
# Shown are actives, neighbours in structure and some others; about 2.4% of the full set was active somewhere.
# FEN1 inh – human FEN1 inhibition | P39748 | Recombinant FEN1 flap cleavage, fluorescence, 15 min | Potency, µM (titrated, usually from 114 µM), inactives show at the highest dose activity change, negative = inhibition, usual class: inhibitors | 390,000 tested, 0.35% active | AID 588795; further: on the % scale 0 is the no-effect control and ±100 the full control effect; nearly all actives have a fitted effect of over 65% in size
#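 FEN1 at 10 nM, compound pretreatment for 15 min (room temperature), 50 nM final substrate to initiate; endpoint reads at 0 and 15 min; DMSO-only plates used as vehicle background.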
# Pol eta inh-1 – DNA polymerase eta (human) inhibition | Q9Y253 | recombinant Pol eta, fluorescent DNA replication assay | Potency, µM (top dose mostly 114 µM), for inactives: top-dose activity change, negative = inhibition, usual class: inhibitors | 390,000 tested, 1.2% active | AID 588591; further: on the % scale 0 is the no-effect control and ±100 the full control effect
#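 Pol eta at 10 nM preincubated with compounds 15 min at room temperature; reaction started with fluorescent substrate (50 nM final) and read kinetically at 0 and 10 min.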
# Pol kappa inh-1 – blocks human DNA polymerase kappa activity; Q9UBT6; purified Pol kappa, fluorescent DNA synthesis assay, 10 min; Potency, µM (highest dose often 107 µM), inactives show at the highest dose activity, negative = inhibition, most hits filed as inhibitors; 400,000 tested, 0.53% active; further: on the % scale 0 is the no-effect control and ±100 the full control effect
#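 Here, compound and 10 nM enzyme are combined for 15 min at room temperature; adding 50 nM substrate (final) starts DNA synthesis, tracked by fluorescence at 0 and 10 min against buffer-only wells.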
# POLB inh – inhibitors of human DNA polymerase beta; P06746; Pol beta primer extension/strand displacement, fluorescence kinetic; Potency, µM (titrated, usually from 114 µM), inactives show at the top dose activity change, negative = inhibition, usual class: inhibitors; 340,000 tested, 1.3% active; further: on the % scale 0 is the no-effect control and ±100 the full control effect
#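 Reaction started by 50 nM substrate onto compound-treated Pol beta (10 nM, 15 min preincubation, room temperature); plates read at 0 min and 10 min. Normalized concentration-effect data fitted by four-parameter Hill equation.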
# TDP1 block – blocks human tyrosyl-DNA phosphodiesterase 1; Potency, µM (series often up to 130 µM), without a hit: top-dose activity change, negative = inhibition, hits mostly inhibitors; 350,000 tested, 0.28% active; Q9NUW8; AID 485290; recombinant TDP1, AlphaScreen DNA substrate cleavage; further: on the % scale 0 is the no-effect control and ±100 the full control effect; nearly all actives have a fitted effect of over 40% in size
# Target sequence (Q9NUW8 whole entry, looked up): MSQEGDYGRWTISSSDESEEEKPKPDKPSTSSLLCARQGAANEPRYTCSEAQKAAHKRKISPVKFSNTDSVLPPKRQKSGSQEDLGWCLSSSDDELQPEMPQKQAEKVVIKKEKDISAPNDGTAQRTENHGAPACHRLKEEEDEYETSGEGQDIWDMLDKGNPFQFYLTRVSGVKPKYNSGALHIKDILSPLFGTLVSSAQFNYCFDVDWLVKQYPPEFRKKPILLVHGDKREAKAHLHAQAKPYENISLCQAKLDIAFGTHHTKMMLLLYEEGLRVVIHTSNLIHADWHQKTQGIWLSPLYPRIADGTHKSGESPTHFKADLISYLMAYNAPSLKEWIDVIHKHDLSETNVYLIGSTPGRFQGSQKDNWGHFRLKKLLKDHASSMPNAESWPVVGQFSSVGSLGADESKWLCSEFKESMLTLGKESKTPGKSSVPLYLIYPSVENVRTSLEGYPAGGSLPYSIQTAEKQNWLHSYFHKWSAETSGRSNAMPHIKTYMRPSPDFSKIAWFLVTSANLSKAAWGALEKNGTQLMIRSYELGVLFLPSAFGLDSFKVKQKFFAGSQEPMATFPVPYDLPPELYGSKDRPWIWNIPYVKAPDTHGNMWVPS
#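 Recombinant human Tdp1 (E. coli-expressed, 1 nM final) preincubated with compounds 15 min at room temperature, then 5'-biotin/3'-phosphotyrosine-FITC DNA substrate (15 nM final) added for 5 min. AlphaScreen beads (10 ug/ml final) added 10 min; cleavage lowers signal.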
# POLI inh – DNA polymerase iota (human) inhibition | Q9UNA4 | Pol iota fluorescent replication assay, 10 min | Potency, µM (top dose mostly 115 µM), without a hit: at the top dose activity, negative = inhibition, actives largely listed as inhibitors | 390,000 tested, 1% active
#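 Pol iota at 10 nM preincubated 15 min with compounds at room temperature; reaction started with fluorescent substrate, 50 nM final. Fluorescence read kinetically at 0 and 10 min; buffer-only wells as negative control.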
# Pol kappa inh-2 – confirmation of human DNA polymerase kappa inhibitors | shares compounds with Pol eta inh-1 | purified Pol-kappa, fluorescent strand-displacement substrate | Potency, µM, hits mostly inhibitors | 920 tested, 76% active | AID 720501
# Pol eta inh-2 – Pol eta (human) inhibition, cherry-pick confirmation; shares compounds with Pol eta inh-1; Pol eta primer extension, TAMRA/BHQ fluorescence, 10 min; Potency, µM, actives largely listed as inhibitors; 2,600 tested, 64% active; AID 720502
# An asterisk follows results filed as active; ? = inconclusive; · = no result given; [ ] = another dose, or the depositor's remark. The call rests on the fitted dose curve; in most records, active means well fitted curve in the direction sought with a large enough effect; inconclusive means small, poorly fitted or top-dose-only effect, or another doubt; inactive means no such curve, though single readings can be large; an effect the other way counts as inactive or inconclusive. Potency means the concentration at half of the fitted maximal effect.
SMILES,FEN1 inh,Pol eta inh-1,Pol kappa inh-1,POLB inh,TDP1 block,POLI inh,Pol eta inh-2,others
Cn1cccc1/C=C1/C(=O)NC(=O)N(Cc2ccccc2)C1=O,-9.3%,?,79.4µM*,3.7%,5.3%,15.8µM*,75.7*,
O=C(N/N=C/c1c(O)n(Cc2ccco2)c(=O)[nH]c1=O)c1ccccc1O,-18.3%,14.1µM*,79.4µM*,-29.0%,6.5%,28.2µM*,30.1*,
CCCCC(C)C(OC(=O)CC(CC(=O)O)C(=O)O)C(CC(C)CC(O)CCCCC(O)CC(O)C(C)N)OC(=O)CC(CC(=O)O)C(=O)O (stereo not drawn),-1.6%,?,79.4µM*,?,-11.0%,19.4%,75.7*,
Nc1ccc(-c2ccc(N)c(Cl)c2)cc1Cl,·,·,·,·,14.4%,·,·,
COc1ccc(C=C2C(=O)NC(=S)NC2=O)cc1,-4.1%,-4.2%,-9.8%,·,·,-2.7%,·,
O=C1NC(=O)C(=Cc2ccc(-c3ccccc3[N+](=O)[O-])o2)C(=O)N1,?,-12.0%,-15.3%,3.5%,-8.0%,?,·,
CCC(C)N1C(=O)/C(=C/c2ccc3c(c2)CCN3CCCCl)C(=O)NC1=S (stereo not drawn),-10.1%,15.8µM*,?,15.8µM*,0.0%,?,75.7*,Pol kappa inh-2=84.4*
CC(C)[C@H](NC(=O)[C@H](CC(=O)O)NC(=O)[C@H](Cc1ccccc1)NC(=O)[C@@H](C)NC(=O)[C@@H](N)Cc1ccc(O)cc1)C(=O)N[C@H](C(=O)NCC(N)=O)C(C)C,·,·,14.8%[60.1 µM],·,5.6%,·,·,
O=C(Nc1ccc(Oc2ccc(Cl)cc2)c(Cl)c1)c1cc(I)cc(I)c1O,?,?,-25.5%,6.0%,12.6%,?,?,Pol kappa inh-2=13.4*
CCOC(=O)c1c(-n2c(C)cc(C=C3C(=O)NC(=O)NC3=O)c2C)sc2c1CCCC2,3.0%,?,-11.6%,16.2%,-2.0%,?,·,
O=C1NC(=O)C(=Cc2ccc(SC3CCCCC3)o2)C(=O)N1,?,20µM*,-90.5%,20µM*,?,10µM*,47.8*,
O=C1Nc2ccccc2/C1=C/c1nc2ccccc2c(=O)n1-c1ccc(O)cc1,?,?,?,?,2.6%,17.8µM*,?,
COC(=O)c1ccccc1N,·,·,·,·,12.7%,·,·,
C=CCN1C(=O)NC(=O)C(Cc2ccc(OC)c(OC)c2)C1=O (stereo not drawn),-10.9%,8.91µM*,?,-2.6%,-3.1%,?,30.1*,
N#CC1=C(N)Oc2c(c(=O)oc3ccccc23)C1c1ccc([N+](=O)[O-])o1 (stereo not drawn),50.1µM*,20µM*,50.1µM*,?,?,?,84.9*,Pol kappa inh-2=37.7*
COC[C@H]1OC(=O)c2coc3c2[C@@]1(C)C1=C(C3=O)[C@H]2CCC(=O)[C@@]2(C)C[C@H]1OC(C)=O,·,·,-13.6%[19.4 µM],·,13.2%[56.1 µM],·,·,
CC(C)C1C(=O)N2CCC[C@H]2[C@]2(O)O[C@](NC(=O)[C@@H]3C=C4c5cccc6[nH]cc(c56)C[C@H]4N(C)C3)(C(C)C)C(=O)N12 (stereo partly drawn),·,·,-8.6%[19.4 µM],·,12.2%,·,·,
Cc1ccccc1N1C(=O)NC(=O)/C(=C\c2cc(Br)c(N3CCOCC3)o2)C1=O,-4.6%,2.6%,-24.1%,37.0%,-0.6%,?,·,
N=C1/C(=C\c2ccc(OC(=O)c3ccccc3Cl)cc2)C(=O)N=C2SC(N3CCOCC3)=NN12,?,22.4µM*,?,39.8µM*,5.1%,-80.8%,37.9*,
